From PubChem BioAssay AID602261 (Sanford-Burnham Center for Chemical Genomics, 2012) come the findings set out here.

The term inhibition denotes the drop in the measured response relative to a control, in per cent.

Among all 360,000 compounds or so, about 2,400 (0.67%) were called active. Only a selection was taken, and actives are over-represented in it overall. A number with no mark means an inactive call.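 How the source made its calls: active means compounds whose normalised, plate-corrected inhibition of enzyme fluorescence in the single-dose primary screen is 50% or more; inactive means the rest.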

Sequence of Fatty acid synthase (Homo sapiens) (P49327 whole entry, looked up): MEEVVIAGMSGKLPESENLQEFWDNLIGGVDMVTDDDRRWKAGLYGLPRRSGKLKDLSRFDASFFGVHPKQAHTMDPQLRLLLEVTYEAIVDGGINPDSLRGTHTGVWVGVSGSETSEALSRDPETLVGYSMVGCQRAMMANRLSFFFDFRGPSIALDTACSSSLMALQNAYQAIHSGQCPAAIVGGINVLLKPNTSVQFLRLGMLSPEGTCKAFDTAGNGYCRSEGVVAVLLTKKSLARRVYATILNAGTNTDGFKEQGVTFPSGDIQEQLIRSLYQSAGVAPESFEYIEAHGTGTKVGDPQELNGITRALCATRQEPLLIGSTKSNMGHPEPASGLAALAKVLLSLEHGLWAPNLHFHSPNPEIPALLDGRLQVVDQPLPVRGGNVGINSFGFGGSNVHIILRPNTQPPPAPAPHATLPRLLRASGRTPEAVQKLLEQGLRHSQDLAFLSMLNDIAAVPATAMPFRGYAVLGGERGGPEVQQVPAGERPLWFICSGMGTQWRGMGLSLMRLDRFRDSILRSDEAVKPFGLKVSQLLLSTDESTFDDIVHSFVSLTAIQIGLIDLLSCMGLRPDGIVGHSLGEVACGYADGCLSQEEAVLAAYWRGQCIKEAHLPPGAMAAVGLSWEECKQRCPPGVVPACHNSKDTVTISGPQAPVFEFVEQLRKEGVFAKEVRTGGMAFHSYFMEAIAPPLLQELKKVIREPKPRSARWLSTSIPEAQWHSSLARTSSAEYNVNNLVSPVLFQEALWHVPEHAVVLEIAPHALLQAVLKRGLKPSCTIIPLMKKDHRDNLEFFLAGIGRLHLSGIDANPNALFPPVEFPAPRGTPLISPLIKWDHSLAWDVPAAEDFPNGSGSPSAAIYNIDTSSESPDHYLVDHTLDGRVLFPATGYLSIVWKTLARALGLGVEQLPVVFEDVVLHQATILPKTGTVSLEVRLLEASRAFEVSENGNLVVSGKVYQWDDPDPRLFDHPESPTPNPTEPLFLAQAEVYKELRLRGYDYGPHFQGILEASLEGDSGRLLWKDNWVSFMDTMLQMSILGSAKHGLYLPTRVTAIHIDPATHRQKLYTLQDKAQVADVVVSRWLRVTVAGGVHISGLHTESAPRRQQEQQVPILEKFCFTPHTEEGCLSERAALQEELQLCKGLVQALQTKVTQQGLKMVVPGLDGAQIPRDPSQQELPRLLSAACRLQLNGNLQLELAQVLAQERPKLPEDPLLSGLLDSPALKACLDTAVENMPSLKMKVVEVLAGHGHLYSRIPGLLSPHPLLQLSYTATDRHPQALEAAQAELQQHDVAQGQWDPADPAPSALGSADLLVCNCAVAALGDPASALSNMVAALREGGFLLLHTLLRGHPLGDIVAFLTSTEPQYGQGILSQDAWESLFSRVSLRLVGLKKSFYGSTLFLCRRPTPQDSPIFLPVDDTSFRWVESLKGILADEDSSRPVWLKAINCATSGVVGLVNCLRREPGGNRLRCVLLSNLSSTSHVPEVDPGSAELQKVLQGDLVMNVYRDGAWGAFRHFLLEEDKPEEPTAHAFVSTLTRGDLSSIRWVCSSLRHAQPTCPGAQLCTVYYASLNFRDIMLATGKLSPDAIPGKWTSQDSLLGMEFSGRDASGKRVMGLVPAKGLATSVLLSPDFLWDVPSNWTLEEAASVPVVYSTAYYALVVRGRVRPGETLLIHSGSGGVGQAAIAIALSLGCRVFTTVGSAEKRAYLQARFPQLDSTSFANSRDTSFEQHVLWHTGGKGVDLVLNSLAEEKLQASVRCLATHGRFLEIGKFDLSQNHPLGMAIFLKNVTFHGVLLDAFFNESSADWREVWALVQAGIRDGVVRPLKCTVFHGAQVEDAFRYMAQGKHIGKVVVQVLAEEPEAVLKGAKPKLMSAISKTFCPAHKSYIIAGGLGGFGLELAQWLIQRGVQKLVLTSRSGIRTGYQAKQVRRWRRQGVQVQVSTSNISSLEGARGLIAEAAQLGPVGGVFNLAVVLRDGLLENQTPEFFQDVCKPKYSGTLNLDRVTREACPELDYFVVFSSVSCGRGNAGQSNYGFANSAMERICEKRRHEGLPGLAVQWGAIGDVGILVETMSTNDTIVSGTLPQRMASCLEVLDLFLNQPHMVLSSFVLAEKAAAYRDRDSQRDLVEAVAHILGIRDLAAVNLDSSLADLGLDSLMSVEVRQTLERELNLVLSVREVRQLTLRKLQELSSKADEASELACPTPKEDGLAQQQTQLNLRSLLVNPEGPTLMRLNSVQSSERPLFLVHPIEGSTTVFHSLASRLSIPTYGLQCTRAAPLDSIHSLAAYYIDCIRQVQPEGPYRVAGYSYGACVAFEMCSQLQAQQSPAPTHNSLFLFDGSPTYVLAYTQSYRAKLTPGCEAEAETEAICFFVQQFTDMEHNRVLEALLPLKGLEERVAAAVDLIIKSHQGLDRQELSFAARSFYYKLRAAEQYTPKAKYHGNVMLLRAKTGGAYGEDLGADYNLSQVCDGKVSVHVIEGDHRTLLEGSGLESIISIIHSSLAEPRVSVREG

This assay has as its target Fatty acid synthase (Homo sapiens) (UniProt P49327). The assay is described as follows: inhibition of human FAS-TE enzyme activity – biochemical, fluorescence intensity, uHTS, primary screen (AID 602261).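 Further: 0% = DMSO with enzyme and 100% = substrate without enzyme.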 To be noted: recombinant FAS-TE, OMFH fluorogenic substrate, fluorescence endpoint; at 15 µM; stronger effect = higher value.
In the case of `COc1ccc(C2CC(c3cccc(OC)c3)=NN2c2ccc(S(N)(=O)=O)cc2)cc1` (stereo not given), the inhibition was 18.6%.

As for `CCOC(=O)CSC1=N/C(=C/c2ccc(-n3cncn3)cc2)C(=O)N1C(C)=O`, the inhibition was -6.6%.

`C#CCN(C[C@@H]1[C@@H](OC(=O)NC2CC2)[C@@H](OC(=O)NC2CC2)Cn2c(=O)ccc(=O)n21)S(=O)(=O)c1ccc(C)cc1`: the inhibition was -8%.

Turning to `CCOC1=C2CN(S(=O)(=O)c3ccc(C)cc3)[C@H](c3cccs3)C[C@H]2[C@H]2C(=O)N(c3ccccc3)C(=O)[C@H]2C1`, the inhibition was 58% (active).

Regarding `COc1ccc2c(c1)[C@H]1[C@H](CO2)[C@H](c2ccccc2)[C@]2(C)C(=O)Nc3cc(F)c(F)cc3C(=O)N12`, the inhibition was 71.2% (active).

Turning to `COc1ccccc1C1CCN(C(=S)Nc2ccc(Br)cc2)CC1`, the inhibition is 31%.

`COc1ccccc1C(=O)OCC(=O)Nc1cccc(S(=O)(=O)NC2=NCCCCC2)c1`: the inhibition was -6.9%.

Regarding `COC(=O)c1cccc(N2C(=O)C3C4C=CC(CC4)C3C2=O)c1` (stereo not given), the inhibition was -6.4%.

In the case of `COc1cc(/C=C/c2ccc(/C=C/c3cc(OC)c(OC)c(OC)c3)cc2)cc(OC)c1OC`, the inhibition was 8.2%.

Consider `Cc1ccc(NC(=O)C(=O)NCC2CCN(C(=O)c3cccc([N+](=O)[O-])c3)CC2)cc1`, for which the inhibition is 0.8%.

In the case of `CN1CCN(S(=O)(=O)c2ccc(Nc3ccc(F)cc3)nc2)CC1`, the inhibition was -0.3%.

For the molecule `Cc1ccccc1-n1c(C)cc(/C=N/NC(=O)c2ccc(CN3CCOCC3)cc2)c1C`, the inhibition is -7.5%.

As to `CCC(C)N(C(=O)CSc1ncnc2c1cnn2-c1ccccc1)C1CCS(=O)(=O)C1` (stereo not given), the inhibition is 22.1%.

With `Cc1nnsc1S(=O)(=O)Cc1ccccc1Cl`, the inhibition is -6.8%.

Turning to `O=S(=O)(c1ccc(Cl)cc1)c1nc(-c2ccco2)oc1N1CCCCC1`, the inhibition was 17.9%.

Consider `CCOC(=O)Cn1nnnc1C`, for which the inhibition is -1.8%.

Consider `COc1cc(/C=C(/NC(=O)c2ccc(Cl)cc2Cl)C(=O)O)cc(OC)c1OC`, for which the inhibition is 0.9%.

On to `Cc1cc([N+](=O)[O-])nn1Cc1ccc(F)cc1`, for which the inhibition is -0.9%.

Take `C=CCSc1nsc(NC(=O)Nc2cccc(C(C)=O)c2)n1`: the inhibition was 3.9%.

As to `COc1ccc([N+](=O)[O-])cc1NC(=O)c1ccc(N(Cc2ccccc2C)S(C)(=O)=O)cc1`, the inhibition is 62.6% (active).

On to `CC/C(Cc1ccccc1)=N/NC(=O)CCn1nnc2ccccc21`, for which the inhibition is -8.1%.

On to `COc1ccc2c(CC(=O)NNC(=O)c3ccccc3F)coc2c1`, for which the inhibition was -5%.

As for `CC(C)Oc1ccc(Cc2n[nH]c(=S)n2Cc2ccccc2)cc1Cl`, the inhibition is 57% (active).

Consider `Cc1ccccc1-c1nc(CS(=O)(=O)CC(=O)N2CCc3ccccc3C2)c(C)o1`, for which the inhibition was 10%.

As to `CN(C)C(=O)CCc1ccc2c3c([nH]c2c1)[C@]1(CCC2CCCC2)[C@@H](C(=O)N2CCOCC2)C[C@H](CC(=O)NCc2ccco2)C(=O)N1CC3`, the inhibition was 21.1%.

Turning to `Cc1ccc(Oc2cc(NC(=O)CCCn3nc(C)c([N+](=O)[O-])c3C)cc([N+](=O)[O-])c2)cc1`, the inhibition is 30.9%.

Regarding `COc1ccc(S(=O)(=O)Nc2ccc(F)cc2)c(C)c1C`, the inhibition was 1.1%.

For the molecule `O=C1OCCN1C(=O)[C@H]1[C@H](c2ccc(F)cc2)C(c2ccccc2)=NN1c1ccc(Br)cc1`, the inhibition was 46.2%.

For `COc1ccc(-c2nnc(SC(C)C(=O)NC3CC3)o2)cc1` (stereo not given), the inhibition was -5.6%.

As to `COc1ccc(CNC(=O)C2CC(c3ccc(C(F)(F)F)cc3)=NO2)cc1` (stereo not given), the inhibition was -1.7%.

`NC1=NC(=O)C2(COC(c3ccccc3Cl)OC2)S1` (stereo not given): the inhibition was -3.8%.

Take `CCN(C(=O)CSc1ncnc2c1cnn2-c1ccccc1)C1CCS(=O)(=O)C1` (stereo not given): the inhibition was 57.4% (active).

On to `O=C(Nc1ccc(C2CC2(Cl)Cl)cc1)c1cccc([N+](=O)[O-])c1` (stereo not given), for which the inhibition was 90.9% (active).

With `COc1ccc(C2=NN(C(=O)CSc3nc(=O)n4ccc(C)cc4n3)C(c3ccc(C)cc3)C2)cc1` (stereo not given), the inhibition was 81.4% (active).

With `Cc1ccc(S(=O)(=O)N(CC(O)CN2CCCCC2)c2cccc([N+](=O)[O-])c2)cc1` (stereo not given), the inhibition was 2.6%.

Turning to `Cc1ccc2c(c1)C(O)(CC(=O)c1cccc(-n3cccc3)c1)C(=O)N2` (stereo not given), the inhibition was 2.6%.

`COc1cccc(NC(=O)CN(C)C(=O)c2ccccc2CCc2ccccc2)c1`: the inhibition was 23.2%.

Regarding `Fc1ccc2nc(Nc3nc4c(s3)CCCC4)sc2c1`, the inhibition is 7.4%.

`O=C1c2ccccc2S(=O)(=O)c2cc(N3CCN(c4ccccn4)CC3)ccc21`: the inhibition is 12.8%.

Turning to `Cc1ccccc1-n1c(SCC(=O)Nc2cccc3ccccc23)nc(O)cc1=O`, the inhibition is -5.5%.

As to `CCCN1CCN(C(=O)Cn2ncc3ccccc32)CC1`, the inhibition is -2.9%.

Regarding `O=C(NC1CCCC1)C1c2ccccc2OCC(=O)N1Cc1ccccc1` (stereo not given), the inhibition is -7.8%.

On to `Cc1cccc([C@@H]2[C@@H]3C(=O)N(Cc4ccccc4)C(=O)[C@@H]3[C@]3(Cc4ccc(Cl)cc4)C(=O)N(c4cccc(Cl)c4)C(=O)N23)c1`, for which the inhibition was 91.3% (active).

In the case of `O=C(NCc1ccc2c(c1)OCO2)c1cc([N+](=O)[O-])ccc1N1CCOCC1`, the inhibition is 51.7% (active).

Regarding `O=C(OC1CCOC1=O)c1ccc(-c2nc3ccccc3s2)s1` (stereo not given), the inhibition is 51.7% (active).

As to `O=C(c1ccc(Cl)c([N+](=O)[O-])c1)N1CCN(c2ccccc2)CC1`, the inhibition is 53.6% (active).

`O=C(Nc1cccc(S(=O)(=O)N2CCOCC2)c1)C12CC3CC(CC(C3)C1)C2`: the inhibition was 9.3%.

Regarding `Cc1sc2nc(SCCO)n(-c3ccccc3)c(=O)c2c1C`, the inhibition was -4.5%.

For the molecule `Cc1ccc(NC(=O)N2CCSc3ccccc32)cc1`, the inhibition is 3.8%.

In the case of `COCC1CCN(C(=O)C2CCC(=O)N(Cc3cccc(C(F)(F)F)c3)C2)CC1` (stereo not given), the inhibition was -6.2%.

For `O=C(NCCC1=CCCCC1)c1ccc(Cl)c([N+](=O)[O-])c1`, the inhibition was 59.5% (active).

For `Cc1ccc(S(=O)(=O)Nc2ccc(F)c(S(=O)(=O)N3CCOCC3)c2)cc1`, the inhibition is -1%.

For `CCOCCOC(=O)C1=C(C)NC(=O)NC1c1ccc2c(c1)OCO2` (stereo not given), the inhibition is -6.1%.

Take `COc1ccc(NS(=O)(=O)c2ccc(N3CCN(CCO)CC3)c([N+](=O)[O-])c2)cc1`: the inhibition was -6.1%.

With `NS(=O)(=O)c1ccc(N=Cc2ccc(Br)s2)cc1`, the inhibition was -8.2%.

Take `CC(=O)Nc1ccc(N2C(=O)C3C4CC(=O)C(c5ccccc54)C3C2=O)cc1` (stereo not given): the inhibition was -10%.

In the case of `O=S1(=O)CC(N2CCC(Cc3ccccc3)CC2)CN1Cc1ccccc1` (stereo not given), the inhibition was 6.6%.

Regarding `Cc1ccc(S(=O)(=O)N2C[C@]3(O)C[C@@H]4C(=O)N(c5ccccc5)C(=O)[C@@H]4C[C@]3(OC(=O)NC3CC3)C2)cc1`, the inhibition is 5.3%.

In the case of `COc1cc(C(O)c2nc(-c3cnn(C)c3)cs2)ccc1F` (stereo not given), the inhibition was -5.1%.

For the molecule `CN1CCN(Cc2nc3c(c(=O)n(C)c(=O)n3C)n2Cc2cccc3ccccc23)CC1`, the inhibition is 17.2%.

With `COc1ccc(C2=NN(C(=O)c3ccccc3C(=O)O)C(c3ccccc3O)C2)cc1` (stereo not given), the inhibition was -6.4%.

Regarding `FC(F)(F)c1cccc(-c2cc3ccccc3nc2N2CCCC2)c1`, the inhibition was 18.4%.

`CC1(c2ccc(Cl)cc2)NC(=O)N(CC(=O)c2ccc3c(c2)OCO3)C1=O` (stereo not given): the inhibition was 11.3%.

In the case of `O=C(NCCCCc1ccccc1)C1CC(c2ccc([N+](=O)[O-])cc2)=NO1` (stereo not given), the inhibition is 54.2% (active).

Turning to `CCCCNC(=O)CCn1c(=O)c2ccccc2n(Cc2cc(C)ccc2C)c1=O`, the inhibition was -13.3%.

With `CC(C)(O)C#Cc1ncc(C(F)(F)F)cc1Cl`, the inhibition was -1.4%.

Consider `Cc1ccc(S(=O)(=O)N2CC[C@H]3[C@@H](C2)C(=O)C[C@@H](c2ccccc2)N3S(=O)(=O)c2ccc(C)cc2)cc1`, for which the inhibition is 79.6% (active).

Regarding `CCC(CC)COC(=O)C1=C(C)NC(=O)NC1c1ccc([N+](=O)[O-])cc1` (stereo not given), the inhibition is 71.6% (active).

`Cc1ccc(C)c2[nH]c(=O)c(CCNC(=O)CC(C)C)cc12`: the inhibition was -6.6%.

With `O=C(Nc1ccc2ccccc2c1)/C(=C/c1cccc(Br)c1)NC(=O)c1ccco1`, the inhibition was 52.3% (active).

Regarding `O=S1(=O)N=C(N(CCO)/N=C/c2ccccc2F)c2ccccc21`, the inhibition is 0.1%.

In the case of `CCN(CC)CCNC(=O)c1ccc(NS(=O)(=O)c2ccc3c(c2)OCCO3)cc1`, the inhibition is -4.3%.

On to `Cc1ccc(C(=O)N/C(=C/c2cccs2)C(=O)N2CCCCC2)cc1`, for which the inhibition is -8.4%.

For the molecule `COc1cc(NC(=O)C2=C(C)OCCS2)c(Cl)cc1C(=O)NCCN1CCN(C)CC1`, the inhibition was -10.2%.

`COc1cccc(-n2nc(C(=O)N3CCN(Cc4ccccc4)CC3)c3ccccc3c2=O)c1`: the inhibition is 3.5%.
